Measurements: PubChem BioAssay AID651601 (Sanford-Burnham Center for Chemical Genomics, 2012)
Calls of active or inactive are those of the source.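 The calls were made as follows: active = CXCR6 mean IC50 below 15 µM, and neither CCR6 nor CXCR5 mean IC50 under five times that; inactive = the rest.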

Each compound was assayed against C-X-C chemokine receptor type 6 (Homo sapiens) (UniProt O00574) (assay: antagonist selectivity across CCR6, CXCR5 and CXCR6 – cell-based, CHO-K1 PathHunter beta-arrestin, luminescence, selectivity assay for CXCR6 antagonist project, profiling panel (AID 651601)). Conditions: antagonist mode, mean of runs.
C-X-C chemokine receptor type 6 (Homo sapiens), sequence (O00574 whole entry, looked up): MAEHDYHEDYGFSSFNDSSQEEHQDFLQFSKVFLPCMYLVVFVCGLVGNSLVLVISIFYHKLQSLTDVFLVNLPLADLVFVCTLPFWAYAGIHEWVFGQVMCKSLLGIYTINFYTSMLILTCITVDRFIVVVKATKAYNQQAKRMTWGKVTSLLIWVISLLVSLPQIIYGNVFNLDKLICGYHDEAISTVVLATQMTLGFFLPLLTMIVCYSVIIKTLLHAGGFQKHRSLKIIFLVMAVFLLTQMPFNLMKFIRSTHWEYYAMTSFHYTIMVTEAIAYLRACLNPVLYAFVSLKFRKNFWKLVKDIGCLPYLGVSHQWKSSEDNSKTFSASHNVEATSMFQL
For `COc1cccc(C(=O)NC2CC3CCCC(C2)N3CC(=O)Nc2ccccc2C(F)(F)F)c1` (stereo unspecified), the outcome was “inactive”.
In the case of `COc1cc(C(=O)NC2CC3CCCC(C2)N3CC(=O)Nc2ccccc2)cc(OC)c1OC` (stereo unspecified), the outcome is reported as “active”.
With `COc1cccc(C(=O)NC2CC3CCCC(C2)N3CC(=O)Nc2ccc(N(C)C)cc2)c1` (stereo unspecified) the outcome was “inactive”.
With `O=C(CN1C2CCCC1CC(NC(=O)c1ccccc1)C2)Nc1ccccc1C(F)(F)F` (stereo unspecified) the outcome was “inactive”.
`O=C(CN1C2CCCC1CC(NC(=O)c1ccccc1)C2)Nc1ccccc1` (stereo unspecified) was tested, and the outcome was “inactive”.
In the case of `CN(C)c1ccc(NC(=O)CN2C3CCCC2CC(NC(=O)c2ccccc2)C3)cc1` (stereo unspecified), the outcome is reported as “inactive”.
